# The whole screen tested about 310,000 compounds, of which about 14,000 (4.5%) showed an effect of 50% or more. The effect is printed as a negative number. This excerpt belongs to a sample that is enriched for strong results.
# Molecular target: human ether-à-go-go-related gene (hERG) potassium channel (human, UniProt Q12809)
# Assay: primary screen, population patch clamp on CHO cells stably expressing hERG; higher = less effect of the substance
# 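Further: peak tail current of the secondary pulse compared with the same well before compound.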
# Sequence of human ether-à-go-go-related gene (hERG) potassium channel (Q12809 whole entry, looked up): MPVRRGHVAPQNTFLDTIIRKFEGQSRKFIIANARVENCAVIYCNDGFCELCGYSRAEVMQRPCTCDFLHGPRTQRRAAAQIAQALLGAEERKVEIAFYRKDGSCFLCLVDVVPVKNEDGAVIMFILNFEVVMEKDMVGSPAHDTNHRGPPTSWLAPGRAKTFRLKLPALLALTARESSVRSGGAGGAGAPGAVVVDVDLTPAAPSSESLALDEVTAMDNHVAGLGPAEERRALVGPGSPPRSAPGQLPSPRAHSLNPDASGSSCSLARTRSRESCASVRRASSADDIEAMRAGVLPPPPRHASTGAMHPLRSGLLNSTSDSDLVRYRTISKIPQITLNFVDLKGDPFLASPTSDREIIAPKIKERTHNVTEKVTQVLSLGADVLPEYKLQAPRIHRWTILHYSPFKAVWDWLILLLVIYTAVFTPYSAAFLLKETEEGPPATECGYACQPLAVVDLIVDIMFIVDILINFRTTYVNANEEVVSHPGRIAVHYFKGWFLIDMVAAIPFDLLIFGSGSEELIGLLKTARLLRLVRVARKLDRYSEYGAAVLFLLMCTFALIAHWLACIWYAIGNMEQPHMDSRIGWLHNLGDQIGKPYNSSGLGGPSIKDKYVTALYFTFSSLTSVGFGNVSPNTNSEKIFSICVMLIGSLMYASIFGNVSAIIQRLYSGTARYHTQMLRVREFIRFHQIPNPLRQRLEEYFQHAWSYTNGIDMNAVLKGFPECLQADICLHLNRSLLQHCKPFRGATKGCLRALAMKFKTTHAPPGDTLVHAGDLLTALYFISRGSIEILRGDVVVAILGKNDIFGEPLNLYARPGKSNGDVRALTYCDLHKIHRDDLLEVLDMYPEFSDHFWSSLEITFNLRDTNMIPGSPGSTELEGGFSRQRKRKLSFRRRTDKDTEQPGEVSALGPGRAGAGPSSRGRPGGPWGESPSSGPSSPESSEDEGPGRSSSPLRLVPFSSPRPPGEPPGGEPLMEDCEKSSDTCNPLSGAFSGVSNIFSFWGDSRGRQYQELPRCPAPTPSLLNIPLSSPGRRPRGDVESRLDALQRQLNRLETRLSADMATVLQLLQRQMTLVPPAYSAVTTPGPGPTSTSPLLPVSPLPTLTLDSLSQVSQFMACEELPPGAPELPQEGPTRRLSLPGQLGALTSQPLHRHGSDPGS
row,SMILES,"hERG current change (%, negative = inhibition) at 10uM [%]"
1,COP(=O)(NS(=O)(=O)c1ccccc1)OC,19.9
2,Cc1ccc(S(=O)(=O)N2CCOCC2)cc1C(=O)Nc1cccc(S(=O)(=O)N2CCCC2)c1,-38.3
3,Cc1ccc(/C=N/NC(=O)CN2CCN(S(=O)(=O)c3ccc(Br)cc3)CC2)s1,-58.9
4,O=C1CSC(c2ccccc2)N1CC(O)c1ccc([N+](=O)[O-])cc1 (stereo not drawn),-12.1
5,CCc1c(C)nc2cc(-c3cc(OC)cc(OC)c3)nn2c1N1CCN(CCN2CCOCC2)CC1,-33.5
6,Cc1cc(C(=O)Nc2ccc3c(c2)OCCO3)c(C)o1,4.25
7,CCOC(=O)N1CCN(CC(=O)Nc2cc3c(cc2C(C)=O)OCO3)CC1,-1.3
8,CCN(CC)S(=O)(=O)c1ccc(C)c(NC(=O)CN2CCN(Cc3ccccc3)CC2)c1.Cl,-69.1
9,O=C(CCN1CCCCC1)c1ccc2c(c1)OCO2,-0.169
10,Cc1cc(C)c2c(c1)/C(=N/NC(=O)c1cc(C)oc1C)CCC2,6.66
11,Cn1cc(CN2CCC(C(=O)Nc3ccc(Oc4ccccc4F)cc3)CC2)cn1,-65.6
12,CC1CCCCN1Cc1c(O)ccc2c(=O)c(-c3nc4ccccc4s3)coc12 (stereo not drawn),-48
13,CN1CC(C(=O)c2ccccc2)C(C(=O)c2ccccc2)C1 (stereo not drawn),-21.4
14,C#C[C@]1(O)CC[C@H]2[C@@H]3CCC4=Cc5oncc5C[C@]4(C)[C@H]3CC[C@@]21C,-15.3
15,Cc1ccnc(NC(c2cccnc2)c2ccc3cccnc3c2O)c1 (stereo not drawn),-22.5
16,Cc1ccc2nc(N(CCCN(C)C)C(=O)CCc3ccccc3)sc2c1.Cl,-66
17,CCOc1ccccc1CNC(=O)c1nn(CC)cc1[N+](=O)[O-],9.07
18,Br.Cc1ccc(C2=CSC3=NCCN23)c(C)c1,-26.8
19,COc1ccc(CCC(=O)N2CCCC(Nc3ccc(OC)cc3)C2)cc1 (stereo not drawn),-6.96
20,CC(Sc1nnc(CN2CCCC2)n1Cc1ccccc1)C(=O)Nc1ccccc1 (stereo not drawn),-43.1
21,CCC(=O)N1CCN(c2ccc(NC(=O)c3ccc4c(c3)OCO4)cc2)CC1,-0.905
22,Cc1ccccc1NC(=S)N(CCN1CCCCC1)Cc1ccco1,-30.2
23,COc1ccc(-c2cn(CCO)c(-c3ccc(Cl)nc3)n2)cc1,-9.71

row,SMILES,"hERG current change (%, negative = inhibition) at 10uM [%]"
1,CC1(C)CC(NCc2ccccc2)CCO1.Cl (stereo not drawn),5.1
2,NC(=O)c1nnn(-c2nonc2N)c1-c1ccc([N+](=O)[O-])cc1,24.7
3,CCCc1cc2c(cc1NS(=O)(=O)c1ccc(CCNC(C)=O)cc1)OCO2,-63
4,O=C(CN(Cc1ccc(F)cc1)C(=O)c1ccco1)NCc1ccc(F)cc1,-40.9
5,CCCCCn1c(CCCNC(=O)CC)nc2ccccc21,-65.9
6,Cc1ccccc1NC(=O)CN(C)S(=O)(=O)c1cccs1,2.52
7,CCOC(=O)N1CCN(CC(O)COc2ccccc2C(C)C)CC1.Cl (stereo not drawn),-8.87
8,N#Cc1ccc(NC(=O)CN2CCCC2)cc1Cl,0.986
9,O=C(Nc1ccccc1N1CCN(C(=O)c2ccccc2)CC1)c1ccco1,-74.2
10,O=C(Cc1cn(-c2ccccc2)nc1-c1ccccc1)N1CCCCC1,-18.3
11,COc1ccc(C(c2nnnn2CCc2ccccc2)N2CCN(C3CCCC3)CC2)cc1OC.Cl (stereo not drawn),-64.3
12,CC(=O)c1ccc(N2CCN(C(=O)c3ccc4ccccc4n3)CC2)cc1,-43.1
13,Br.Cc1ccc(C2=CSC3=NCCN23)cc1,-4.96
14,COc1ccccc1OCCCCN1CCN(C(c2ccccc2)c2ccccc2)CC1.O=C(O)C(=O)O,-73
15,CCN1CCN(CC(=O)c2ccc(C)cc2)CC1,8.76
16,CC(C)(C)C(=O)Nc1ccc(C(=O)Nc2cc(NC(=O)c3ccc(NC(=O)C(C)(C)C)cc3)cc(C(=O)O)c2)cc1,6.62
17,Cc1cc2c(C)nc(N/N=C/c3ccc([N+](=O)[O-])cc3)nc2o1,-16.2
18,Cn1c(SCC(=O)NC2CCCCC2)nnc1-c1ccncc1,13.2
19,CN1CCN(CCNC(=O)c2ccc3nc(-c4ccc(F)cc4)c(-c4ccc(F)cc4)nc3c2)CC1,-50.6
20,CC1(C)NC(=O)N(CC(=O)N2CCN(c3cccc(C(F)(F)F)c3)CC2)C1=O,6.26
21,O=C(c1ccco1)N1CCN(S(=O)(=O)c2cc(Cl)ccc2Cl)CC1,-21.5
22,CCOC(=O)/C=C/C(=O)OCc1csc(CC(=O)Nc2ccccc2C)n1,-1.99
23,COc1ccc(NC(=O)OCCN2CCN(Cc3ccccc3)CCC2=O)cc1,-9.25

row,SMILES,"hERG current change (%, negative = inhibition) at 10uM [%]"
1,NC(=O)CC(NC(=O)c1ccc(Br)cc1)c1ccc(N2CCCCCC2)c([N+](=O)[O-])c1 (stereo not drawn),-7.79
2,CC(=O)c1ccc(Nc2nc(C)cc(C)n2)cc1,4.62
3,Cc1cccc(C(=O)N2CCCC(CCC(=O)N3CCN(c4ccccn4)CC3)C2)c1C (stereo not drawn),-17.3
4,Cc1ccn(CC(=O)NC2CCCN(Cc3ccc(CC(C)C)cc3)C2)n1 (stereo not drawn),-55.2
5,Cc1nnc(Sc2cc(C(=O)NCCCN(C)Cc3ccccc3)c3ccccc3n2)s1,-56.2
6,CC1(C)CC(=O)c2ccc(O)cc2O1,4.03
7,CCC(C(=O)NCc1cccs1)n1nc(C)n2c(cc3occc32)c1=O (stereo not drawn),0.0905
8,CCCCNC(=O)c1cn(C)c2ccc(S(=O)(=O)N3CC(C)CC(C)C3)cc2c1=O (stereo not drawn),1.55
9,N#Cc1cnc(Nc2ccc(F)cc2)nc1N,-2.18
10,Cc1cc(C)n(-c2cc(N3CCN(S(=O)(=O)c4ccc(C)c(C)c4)CC3)ccc2[N+](=O)[O-])n1,15
11,CNC(=S)N/N=C/c1cc(C)ccc1C,20.7
12,Cc1ccc(S(=O)(=O)NC(C)(C)CSc2nncn2N)cc1,9.75
13,Cc1cccc(N2CCN(C(=O)c3cccc(N4C(=O)C5CC=CC(C)C5C4=O)c3)CC2)c1C (stereo not drawn),-12.5
14,NC(=O)CSC1=Nc2ccccc2C2=NC(CC(=O)NCc3cccs3)C(=O)N12 (stereo not drawn),11.2
15,O=C(CN1CCN(c2ccccn2)CC1)Nc1ccc(Cl)c(C(F)(F)F)c1,-7.97
16,CN(C)CCCN(CCCNC(=O)/C=N/O)Cc1ccccc1,1.31
17,COc1ccc(CNC(=O)C2CCCN(S(=O)(=O)c3ccc(-n4cnnn4)cc3)C2)cc1 (stereo not drawn),-8.97
18,COc1ccc(NC(=O)Nc2nc3c(s2)CCCC3)cc1,-26.8
19,CNC(=S)Nc1cc(OC)c(NC(=O)c2ccco2)cc1OC,14.9
20,CCC1CCCCN1C(=S)NCc1ccccc1 (stereo not drawn),-1.29
21,N#Cc1ccc(OCC(O)CN2CCN(c3ncc(C(F)(F)F)cc3Cl)CC2)cc1 (stereo not drawn),-74.6
22,Cn1c(CCN2CCCCC2)nc2cc(NS(=O)(=O)c3ccc(Cl)cc3)ccc21,-73.8
23,Cc1ccc2c(c1)N(C(=O)CCC(=O)N1CCN(c3cccc(C)c3C)CC1)CCO2,-18.7

row,SMILES,"hERG current change (%, negative = inhibition) at 10uM [%]"
1,Cc1ccc(S(=O)(=O)N2CCN(C3CCN(Cc4ccccc4)CC3)CC2)cc1.O=C(O)C(=O)O,-76.6
2,COc1cccc(NC(=O)CN(C)C(=O)c2ccc3c(c2)CC(c2ccccc2)OC3=O)c1 (stereo not drawn),-66.9
3,Cc1cccc(OCCC(=O)Nc2cc(S(=O)(=O)N3CCCCC3)ccc2N2CCOCC2)c1,6.71
4,Cc1ccccc1NC(=O)C1CCCN(S(=O)(=O)c2ccc3c(c2)C(C)(C)C(=O)N3C)C1 (stereo not drawn),6.82
5,CC(=O)c1ccc(NCC(=O)N2CCN(S(=O)(=O)c3ccccc3)CC2)cc1,-5.61
6,CN1CCN(C(=O)c2cc3c(s2)-c2ccccc2S(=O)(=O)C3)CC1,4.14
7,COc1ccc(NC(C)=O)cc1NC(=O)CN1CCN(CC(=O)Nc2ccccc2Cl)CC1,-53.3
8,CC(/C=N/Nc1nncc(=O)[nH]1)=C\c1ccccc1,3.08
9,COc1cccc(NC(=O)CCN2C(=O)c3ccccc3Sc3ncccc32)c1,12.7
10,CN1CCN(C(=O)c2ccc3c(c2)N(C)C(=O)/C(=C/c2cccc(Cl)c2)S3)CC1,-55.1
11,CC(C)c1nc(CN(C)C(=O)N[C@H](C(=O)N[C@@H](Cc2ccccc2)C[C@H](O)[C@H](Cc2ccccc2)NC(=O)OCc2cncs2)C(C)C)cs1,-24.5
12,COc1ccccc1C(=O)N1CC(=O)Nc2ccc(C)cc2C1c1ccc(F)cc1 (stereo not drawn),-38.6
13,O=C(O)Cn1nnc(-c2ccc(OCc3ccccc3)cc2)n1,23.9
14,CC(Sc1nncn1C)C(=O)Nc1ccc(S(N)(=O)=O)cc1 (stereo not drawn),15.7
15,COc1ccccc1/C=C/CN1CCC(Oc2ccc(C(=O)N3CCCCC3)cc2)CC1,-44.6
16,O=C(c1ccc(Br)s1)N1CCN(C/C=C/c2ccccc2)CC1,-40.6
17,CCn1cc(C(=O)NCc2cccc(F)c2)c(=O)c2cc(F)c(N3CCN(C(=O)c4ccco4)CC3)cc21,-21
18,COc1ccccc1NC(=O)CN1CCN(CC(=O)Nc2ccccc2Cl)CC1,2.56
19,COc1ccccc1OCC(=O)NCC(c1cccs1)N1CCOCC1 (stereo not drawn),-4.48
20,C=CCNC(=O)NC(=O)CSc1nc2cc([N+](=O)[O-])ccc2n1-c1cccc(C(F)(F)F)c1,20.8
21,CC(=O)Nc1ccc(Oc2ccc(NC(C)=O)c(NC(C)=O)c2)cc1,1.5

# — article PMC4336329 (PLoS ONE, 2015)
